Test results taken from the supplement of paper PMC11732987, “Enantioselective OTUD7B fragment discovery through chemoproteomics screening and high-throughput optimisation” (Communications Chemistry, 2025).

Tests used:
Assay in all cases: log2 ratio of Biotin-Ahx-Ub-VS probe labelling (fragment/DMSO); higher = less target engagement (more negative = stronger competition), active = hit call of the paper (q ≤ 0.05, log2 ratio ≤ -1)
Conditions in all cases: compound concentration: 200 uM; treatment time: 3 h
[1] = biological target: T1, USP42 (UniProt Q9H9J4)
T1 sequence (whole entry): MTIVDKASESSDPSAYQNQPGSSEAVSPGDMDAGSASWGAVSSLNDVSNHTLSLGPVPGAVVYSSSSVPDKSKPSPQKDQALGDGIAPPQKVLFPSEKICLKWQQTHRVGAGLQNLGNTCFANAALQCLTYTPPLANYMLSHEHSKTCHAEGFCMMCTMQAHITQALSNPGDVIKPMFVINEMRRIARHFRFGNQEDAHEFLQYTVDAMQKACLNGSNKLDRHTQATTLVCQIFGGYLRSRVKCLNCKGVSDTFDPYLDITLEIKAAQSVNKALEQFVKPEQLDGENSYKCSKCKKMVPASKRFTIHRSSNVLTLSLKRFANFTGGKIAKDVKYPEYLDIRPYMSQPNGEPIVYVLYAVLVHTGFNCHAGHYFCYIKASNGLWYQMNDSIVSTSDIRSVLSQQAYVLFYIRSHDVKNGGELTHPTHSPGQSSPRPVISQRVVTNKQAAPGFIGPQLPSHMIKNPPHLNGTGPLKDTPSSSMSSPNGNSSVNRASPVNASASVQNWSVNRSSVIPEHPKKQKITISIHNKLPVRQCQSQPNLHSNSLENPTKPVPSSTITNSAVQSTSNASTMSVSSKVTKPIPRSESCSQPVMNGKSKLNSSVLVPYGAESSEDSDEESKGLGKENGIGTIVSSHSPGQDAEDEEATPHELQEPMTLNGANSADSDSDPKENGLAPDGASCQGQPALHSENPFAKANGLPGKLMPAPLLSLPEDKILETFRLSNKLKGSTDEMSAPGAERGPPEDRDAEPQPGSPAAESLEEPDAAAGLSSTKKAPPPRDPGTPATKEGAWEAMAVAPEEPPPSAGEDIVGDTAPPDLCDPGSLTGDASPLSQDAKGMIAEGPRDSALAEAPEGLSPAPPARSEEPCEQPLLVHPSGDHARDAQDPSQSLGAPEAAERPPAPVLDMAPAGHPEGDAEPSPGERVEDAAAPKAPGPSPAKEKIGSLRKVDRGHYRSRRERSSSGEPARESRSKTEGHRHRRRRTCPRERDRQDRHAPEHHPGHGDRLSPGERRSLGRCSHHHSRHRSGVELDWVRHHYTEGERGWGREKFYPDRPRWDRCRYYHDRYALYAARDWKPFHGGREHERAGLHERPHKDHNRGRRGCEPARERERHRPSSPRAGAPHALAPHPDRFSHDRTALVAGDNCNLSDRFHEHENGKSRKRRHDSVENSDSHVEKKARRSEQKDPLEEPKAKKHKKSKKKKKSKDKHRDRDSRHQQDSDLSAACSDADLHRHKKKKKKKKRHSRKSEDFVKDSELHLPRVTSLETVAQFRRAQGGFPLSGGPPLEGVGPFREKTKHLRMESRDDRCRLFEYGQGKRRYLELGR
Method in brief: (§1)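 Triplicate samples of HEK293T lysate, 495 µg each, received fragment at 200 µM or vehicle for 3 h, followed by Biotin-Ahx-Ub-VS (0.5 µM final) for 1 h. After NeutrAvidin enrichment of labelled DUBs and LysC/trypsin digestion, peptides were run by diaPASEF LC-MS/MS. The values are average log2 fragment/vehicle ratios from global-median-normalised Spectronaut label-free quantities, tested by unpaired t-test on proteins having ≥2 unique peptides.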

[2] = biological target: USP46 (UniProt P62068)
Chain of USP46 (P62068 whole entry): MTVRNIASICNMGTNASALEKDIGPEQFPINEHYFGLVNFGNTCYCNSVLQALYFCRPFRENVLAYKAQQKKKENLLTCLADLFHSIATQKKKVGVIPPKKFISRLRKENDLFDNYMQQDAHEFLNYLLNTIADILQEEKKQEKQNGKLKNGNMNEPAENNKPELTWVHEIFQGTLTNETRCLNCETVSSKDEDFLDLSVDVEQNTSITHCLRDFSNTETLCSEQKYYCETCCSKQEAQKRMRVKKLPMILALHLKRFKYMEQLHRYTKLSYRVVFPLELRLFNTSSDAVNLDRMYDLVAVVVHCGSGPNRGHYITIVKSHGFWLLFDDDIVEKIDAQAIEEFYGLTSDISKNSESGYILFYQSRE
Method in brief: as §1

[3] = biological target: T2, USP47 (UniProt Q96K76)
T2 sequence (whole entry): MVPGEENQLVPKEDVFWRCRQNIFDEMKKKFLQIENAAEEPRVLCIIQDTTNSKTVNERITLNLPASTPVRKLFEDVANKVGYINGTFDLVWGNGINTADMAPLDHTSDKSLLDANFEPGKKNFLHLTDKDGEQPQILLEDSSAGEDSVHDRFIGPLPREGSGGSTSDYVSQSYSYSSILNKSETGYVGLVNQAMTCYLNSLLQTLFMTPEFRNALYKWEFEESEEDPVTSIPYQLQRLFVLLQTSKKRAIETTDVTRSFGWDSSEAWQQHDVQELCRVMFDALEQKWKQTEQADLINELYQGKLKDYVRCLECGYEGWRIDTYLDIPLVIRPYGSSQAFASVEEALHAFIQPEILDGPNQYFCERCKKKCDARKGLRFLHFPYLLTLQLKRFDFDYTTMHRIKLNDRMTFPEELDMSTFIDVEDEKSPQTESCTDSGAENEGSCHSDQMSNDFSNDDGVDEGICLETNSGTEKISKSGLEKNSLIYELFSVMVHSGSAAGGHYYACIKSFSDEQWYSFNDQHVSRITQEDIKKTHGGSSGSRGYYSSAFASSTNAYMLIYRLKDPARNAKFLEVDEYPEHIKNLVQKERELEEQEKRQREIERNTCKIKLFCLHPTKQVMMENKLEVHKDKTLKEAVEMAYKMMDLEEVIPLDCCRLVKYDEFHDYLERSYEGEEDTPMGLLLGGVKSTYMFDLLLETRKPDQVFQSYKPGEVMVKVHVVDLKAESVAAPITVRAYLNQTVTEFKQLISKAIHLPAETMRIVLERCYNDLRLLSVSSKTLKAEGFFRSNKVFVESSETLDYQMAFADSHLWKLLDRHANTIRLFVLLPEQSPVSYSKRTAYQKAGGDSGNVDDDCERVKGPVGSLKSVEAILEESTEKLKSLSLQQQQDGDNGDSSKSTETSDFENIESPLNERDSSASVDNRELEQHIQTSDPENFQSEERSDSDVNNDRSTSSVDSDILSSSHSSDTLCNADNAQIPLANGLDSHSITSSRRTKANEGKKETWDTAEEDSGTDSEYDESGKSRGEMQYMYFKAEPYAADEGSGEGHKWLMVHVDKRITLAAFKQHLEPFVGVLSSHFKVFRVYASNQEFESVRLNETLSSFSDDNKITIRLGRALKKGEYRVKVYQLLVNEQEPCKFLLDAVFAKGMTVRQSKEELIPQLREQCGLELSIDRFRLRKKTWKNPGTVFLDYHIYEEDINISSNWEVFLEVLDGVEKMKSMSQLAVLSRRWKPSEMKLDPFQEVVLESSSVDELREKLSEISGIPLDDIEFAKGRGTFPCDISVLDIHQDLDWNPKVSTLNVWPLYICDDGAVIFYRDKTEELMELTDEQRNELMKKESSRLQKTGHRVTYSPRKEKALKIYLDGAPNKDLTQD
Method in brief: as §1

[4] = biological target: T3, USP48 (UniProt Q86UV5)
T3 sequence (whole entry): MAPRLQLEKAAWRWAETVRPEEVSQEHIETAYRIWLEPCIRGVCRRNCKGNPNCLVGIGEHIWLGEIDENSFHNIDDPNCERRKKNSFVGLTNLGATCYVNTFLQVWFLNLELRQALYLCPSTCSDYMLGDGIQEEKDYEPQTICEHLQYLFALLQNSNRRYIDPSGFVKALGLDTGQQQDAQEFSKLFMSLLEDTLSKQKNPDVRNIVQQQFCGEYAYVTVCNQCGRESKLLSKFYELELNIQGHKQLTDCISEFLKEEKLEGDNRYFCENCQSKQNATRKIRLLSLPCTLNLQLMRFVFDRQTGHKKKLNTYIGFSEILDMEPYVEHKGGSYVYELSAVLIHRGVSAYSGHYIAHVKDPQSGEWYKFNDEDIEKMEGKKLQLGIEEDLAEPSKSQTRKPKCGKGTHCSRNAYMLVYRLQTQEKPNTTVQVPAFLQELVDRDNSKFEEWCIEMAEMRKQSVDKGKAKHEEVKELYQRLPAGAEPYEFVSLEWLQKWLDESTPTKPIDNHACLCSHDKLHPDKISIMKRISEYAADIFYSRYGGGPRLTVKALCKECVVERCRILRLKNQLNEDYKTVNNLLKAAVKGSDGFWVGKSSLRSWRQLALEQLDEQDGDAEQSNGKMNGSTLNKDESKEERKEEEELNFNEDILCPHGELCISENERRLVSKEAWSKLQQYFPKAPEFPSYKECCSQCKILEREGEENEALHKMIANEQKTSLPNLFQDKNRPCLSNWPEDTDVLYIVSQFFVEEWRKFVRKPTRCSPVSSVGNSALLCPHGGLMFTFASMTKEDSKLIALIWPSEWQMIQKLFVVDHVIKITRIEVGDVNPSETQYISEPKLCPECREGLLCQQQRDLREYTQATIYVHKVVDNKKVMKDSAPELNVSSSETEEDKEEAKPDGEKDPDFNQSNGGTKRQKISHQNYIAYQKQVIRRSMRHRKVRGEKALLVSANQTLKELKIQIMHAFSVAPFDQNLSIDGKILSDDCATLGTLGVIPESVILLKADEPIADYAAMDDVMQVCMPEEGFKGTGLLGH
Method in brief: as §1

[5] = biological target: T4, USP5 (UniProt P45974)
T4 sequence (whole entry): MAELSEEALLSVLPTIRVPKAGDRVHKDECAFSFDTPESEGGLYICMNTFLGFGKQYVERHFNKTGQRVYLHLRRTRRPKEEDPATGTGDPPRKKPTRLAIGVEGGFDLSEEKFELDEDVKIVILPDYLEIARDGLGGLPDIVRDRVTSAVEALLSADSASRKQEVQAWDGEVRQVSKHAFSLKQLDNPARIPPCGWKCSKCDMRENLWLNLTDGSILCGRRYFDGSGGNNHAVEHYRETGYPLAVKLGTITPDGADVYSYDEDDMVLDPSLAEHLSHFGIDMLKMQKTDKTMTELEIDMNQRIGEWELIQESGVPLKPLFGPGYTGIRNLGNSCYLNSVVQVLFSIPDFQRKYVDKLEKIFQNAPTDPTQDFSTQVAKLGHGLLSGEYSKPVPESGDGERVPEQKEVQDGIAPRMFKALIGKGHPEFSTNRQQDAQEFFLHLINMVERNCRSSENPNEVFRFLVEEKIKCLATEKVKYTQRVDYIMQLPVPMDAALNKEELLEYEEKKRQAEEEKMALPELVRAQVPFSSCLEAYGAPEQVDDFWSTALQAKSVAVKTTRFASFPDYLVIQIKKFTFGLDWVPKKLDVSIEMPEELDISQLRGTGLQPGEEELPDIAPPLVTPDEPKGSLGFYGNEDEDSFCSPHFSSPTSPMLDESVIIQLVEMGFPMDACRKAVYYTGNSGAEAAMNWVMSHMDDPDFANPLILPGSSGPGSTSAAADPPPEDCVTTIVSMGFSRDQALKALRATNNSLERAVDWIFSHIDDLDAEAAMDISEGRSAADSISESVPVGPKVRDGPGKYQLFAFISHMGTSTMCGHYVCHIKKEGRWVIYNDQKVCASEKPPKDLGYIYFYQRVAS
Method in brief: as §1

[6] = biological target: USP54 (UniProt Q70EL1)
Method in brief: as §1

[7] = biological target: USP7 (UniProt Q93009)
Chain of USP7 (Q93009 whole entry, looked up): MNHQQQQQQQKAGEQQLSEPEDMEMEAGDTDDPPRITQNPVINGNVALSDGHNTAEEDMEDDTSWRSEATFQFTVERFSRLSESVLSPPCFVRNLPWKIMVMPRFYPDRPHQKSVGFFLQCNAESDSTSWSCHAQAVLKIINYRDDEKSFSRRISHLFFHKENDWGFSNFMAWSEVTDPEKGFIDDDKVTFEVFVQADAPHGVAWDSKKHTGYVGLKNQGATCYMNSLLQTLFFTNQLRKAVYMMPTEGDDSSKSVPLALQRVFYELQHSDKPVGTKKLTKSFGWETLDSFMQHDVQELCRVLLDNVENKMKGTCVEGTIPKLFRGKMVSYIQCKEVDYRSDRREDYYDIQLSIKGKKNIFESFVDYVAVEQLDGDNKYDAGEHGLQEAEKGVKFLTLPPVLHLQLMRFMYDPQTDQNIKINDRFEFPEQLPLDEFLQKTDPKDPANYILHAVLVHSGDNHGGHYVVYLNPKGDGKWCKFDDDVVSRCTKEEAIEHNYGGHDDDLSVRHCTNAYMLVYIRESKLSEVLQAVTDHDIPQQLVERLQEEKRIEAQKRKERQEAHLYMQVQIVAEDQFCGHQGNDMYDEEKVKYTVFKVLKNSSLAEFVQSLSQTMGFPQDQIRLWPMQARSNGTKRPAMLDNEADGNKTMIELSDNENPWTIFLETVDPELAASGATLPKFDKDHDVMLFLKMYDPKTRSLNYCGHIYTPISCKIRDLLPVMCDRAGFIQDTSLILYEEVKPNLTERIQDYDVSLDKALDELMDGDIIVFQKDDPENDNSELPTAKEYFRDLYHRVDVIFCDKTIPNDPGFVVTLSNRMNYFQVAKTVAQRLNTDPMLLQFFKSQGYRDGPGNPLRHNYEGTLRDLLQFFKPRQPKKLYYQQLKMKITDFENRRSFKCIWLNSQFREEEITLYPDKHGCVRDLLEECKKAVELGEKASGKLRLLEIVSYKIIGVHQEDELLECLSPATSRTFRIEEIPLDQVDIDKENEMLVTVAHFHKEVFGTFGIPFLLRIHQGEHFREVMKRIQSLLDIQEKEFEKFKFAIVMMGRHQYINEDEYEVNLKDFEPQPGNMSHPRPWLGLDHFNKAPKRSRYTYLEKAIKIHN
Method in brief: as §1

[8] = biological target: T5, USP8 (UniProt P40818)
T5 sequence (whole entry): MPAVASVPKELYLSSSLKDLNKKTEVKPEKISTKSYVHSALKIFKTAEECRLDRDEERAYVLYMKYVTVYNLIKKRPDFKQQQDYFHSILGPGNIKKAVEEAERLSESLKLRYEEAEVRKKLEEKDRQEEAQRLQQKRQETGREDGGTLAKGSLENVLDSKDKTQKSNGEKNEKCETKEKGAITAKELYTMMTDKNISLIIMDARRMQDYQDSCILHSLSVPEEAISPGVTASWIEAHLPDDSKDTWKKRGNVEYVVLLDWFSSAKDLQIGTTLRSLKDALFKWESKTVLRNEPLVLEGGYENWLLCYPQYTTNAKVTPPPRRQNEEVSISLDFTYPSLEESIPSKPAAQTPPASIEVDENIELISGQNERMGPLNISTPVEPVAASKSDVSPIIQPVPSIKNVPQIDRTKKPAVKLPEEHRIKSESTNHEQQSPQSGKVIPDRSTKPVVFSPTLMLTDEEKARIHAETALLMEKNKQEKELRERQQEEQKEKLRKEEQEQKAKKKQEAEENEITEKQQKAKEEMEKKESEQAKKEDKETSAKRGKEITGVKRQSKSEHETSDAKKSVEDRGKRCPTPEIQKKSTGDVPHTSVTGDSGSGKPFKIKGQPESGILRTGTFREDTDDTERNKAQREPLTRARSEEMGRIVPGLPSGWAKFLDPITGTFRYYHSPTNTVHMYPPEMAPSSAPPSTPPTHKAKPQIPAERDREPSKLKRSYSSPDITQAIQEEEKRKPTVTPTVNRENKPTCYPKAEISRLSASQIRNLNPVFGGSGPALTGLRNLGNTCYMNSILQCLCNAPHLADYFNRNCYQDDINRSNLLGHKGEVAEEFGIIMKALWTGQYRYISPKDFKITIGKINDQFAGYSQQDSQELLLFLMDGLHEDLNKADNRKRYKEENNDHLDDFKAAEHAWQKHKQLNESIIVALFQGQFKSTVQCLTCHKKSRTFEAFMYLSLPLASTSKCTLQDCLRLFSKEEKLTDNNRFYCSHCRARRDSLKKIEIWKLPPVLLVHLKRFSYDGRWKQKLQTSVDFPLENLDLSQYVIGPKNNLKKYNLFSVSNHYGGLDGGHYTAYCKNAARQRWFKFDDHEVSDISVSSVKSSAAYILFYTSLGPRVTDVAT
Method in brief: as §1

[9] = biological target: USP9X (UniProt Q93008)
Chain of USP9X (Q93008 whole entry): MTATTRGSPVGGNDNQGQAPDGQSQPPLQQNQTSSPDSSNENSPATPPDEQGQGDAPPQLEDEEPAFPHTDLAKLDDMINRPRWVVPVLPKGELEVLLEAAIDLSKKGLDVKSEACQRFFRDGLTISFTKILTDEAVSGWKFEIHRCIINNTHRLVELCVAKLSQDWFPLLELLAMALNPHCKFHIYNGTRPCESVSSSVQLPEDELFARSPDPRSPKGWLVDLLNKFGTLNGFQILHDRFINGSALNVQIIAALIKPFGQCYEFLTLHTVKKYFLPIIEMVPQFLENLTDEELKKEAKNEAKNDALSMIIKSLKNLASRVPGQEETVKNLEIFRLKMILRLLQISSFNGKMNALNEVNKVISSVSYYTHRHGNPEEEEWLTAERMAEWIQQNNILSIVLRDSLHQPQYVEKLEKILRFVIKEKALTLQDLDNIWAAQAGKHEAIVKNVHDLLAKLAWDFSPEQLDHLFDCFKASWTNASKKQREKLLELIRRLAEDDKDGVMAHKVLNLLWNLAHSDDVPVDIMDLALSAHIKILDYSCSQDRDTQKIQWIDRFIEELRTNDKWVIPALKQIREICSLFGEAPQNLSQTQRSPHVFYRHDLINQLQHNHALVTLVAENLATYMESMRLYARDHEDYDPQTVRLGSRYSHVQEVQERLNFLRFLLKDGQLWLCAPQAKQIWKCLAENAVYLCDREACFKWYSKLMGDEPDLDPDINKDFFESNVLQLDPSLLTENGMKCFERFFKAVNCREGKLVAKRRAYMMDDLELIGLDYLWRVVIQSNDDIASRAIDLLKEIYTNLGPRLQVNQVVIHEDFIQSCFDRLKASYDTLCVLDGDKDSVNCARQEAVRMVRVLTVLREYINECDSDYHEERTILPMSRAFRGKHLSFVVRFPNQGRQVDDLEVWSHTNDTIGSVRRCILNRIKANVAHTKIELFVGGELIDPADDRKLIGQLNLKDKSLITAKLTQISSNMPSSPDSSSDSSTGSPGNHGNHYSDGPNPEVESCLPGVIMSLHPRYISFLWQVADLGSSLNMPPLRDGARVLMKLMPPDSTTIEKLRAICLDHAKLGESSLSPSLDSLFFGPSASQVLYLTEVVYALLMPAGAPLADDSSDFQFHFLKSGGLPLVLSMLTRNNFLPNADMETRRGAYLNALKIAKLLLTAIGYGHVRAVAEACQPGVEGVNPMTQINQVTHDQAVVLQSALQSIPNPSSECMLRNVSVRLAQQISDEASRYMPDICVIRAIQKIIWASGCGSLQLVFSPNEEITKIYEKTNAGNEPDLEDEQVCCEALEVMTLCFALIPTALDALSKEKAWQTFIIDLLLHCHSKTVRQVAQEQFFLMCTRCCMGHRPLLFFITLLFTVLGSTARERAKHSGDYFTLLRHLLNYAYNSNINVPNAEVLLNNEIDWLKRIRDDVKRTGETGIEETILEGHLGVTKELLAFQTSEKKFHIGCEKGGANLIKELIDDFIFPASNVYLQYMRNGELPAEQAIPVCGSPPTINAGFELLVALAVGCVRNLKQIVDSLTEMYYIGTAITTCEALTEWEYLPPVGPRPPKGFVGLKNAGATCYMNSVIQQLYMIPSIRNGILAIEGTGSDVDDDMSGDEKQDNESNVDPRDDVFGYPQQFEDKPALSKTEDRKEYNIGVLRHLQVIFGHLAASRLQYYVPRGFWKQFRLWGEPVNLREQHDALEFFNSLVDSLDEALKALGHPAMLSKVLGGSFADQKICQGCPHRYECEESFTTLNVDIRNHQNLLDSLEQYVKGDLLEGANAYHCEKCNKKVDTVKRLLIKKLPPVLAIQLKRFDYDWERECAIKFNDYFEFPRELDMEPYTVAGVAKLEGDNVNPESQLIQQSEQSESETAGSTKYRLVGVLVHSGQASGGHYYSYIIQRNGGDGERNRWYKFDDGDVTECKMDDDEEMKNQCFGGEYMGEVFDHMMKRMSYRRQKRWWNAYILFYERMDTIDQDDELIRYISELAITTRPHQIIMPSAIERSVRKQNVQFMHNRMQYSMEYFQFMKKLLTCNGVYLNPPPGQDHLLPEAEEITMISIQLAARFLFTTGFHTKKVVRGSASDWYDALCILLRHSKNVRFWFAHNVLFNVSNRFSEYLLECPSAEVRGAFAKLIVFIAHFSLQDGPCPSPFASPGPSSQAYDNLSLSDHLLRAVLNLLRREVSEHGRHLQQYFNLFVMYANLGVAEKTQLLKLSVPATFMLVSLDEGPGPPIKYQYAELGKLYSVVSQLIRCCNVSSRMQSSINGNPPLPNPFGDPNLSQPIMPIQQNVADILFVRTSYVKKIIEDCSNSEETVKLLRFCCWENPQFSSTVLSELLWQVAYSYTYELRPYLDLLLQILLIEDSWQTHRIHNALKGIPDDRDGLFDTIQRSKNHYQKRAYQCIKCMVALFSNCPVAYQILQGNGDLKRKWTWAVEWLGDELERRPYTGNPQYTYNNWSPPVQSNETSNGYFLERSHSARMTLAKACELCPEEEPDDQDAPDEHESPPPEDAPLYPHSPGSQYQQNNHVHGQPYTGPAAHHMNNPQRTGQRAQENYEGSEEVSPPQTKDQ
Method in brief: as §1

[10] = biological target: UniProt O00487
Chain of UniProt O00487 (O00487 whole entry): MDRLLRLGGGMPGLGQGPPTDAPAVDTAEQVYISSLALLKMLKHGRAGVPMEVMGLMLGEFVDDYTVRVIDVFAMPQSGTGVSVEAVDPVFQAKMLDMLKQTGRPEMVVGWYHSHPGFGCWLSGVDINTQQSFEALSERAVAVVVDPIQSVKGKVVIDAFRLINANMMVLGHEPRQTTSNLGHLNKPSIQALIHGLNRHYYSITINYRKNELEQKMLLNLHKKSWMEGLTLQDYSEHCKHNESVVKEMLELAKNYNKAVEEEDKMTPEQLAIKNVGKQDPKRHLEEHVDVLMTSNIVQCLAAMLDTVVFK
Method in brief: as §1

Measured: log2 ratio of Biotin-Ahx-Ub-VS probe labelling

Cc1noc(N2CCN(C(=O)CCl)CC2)n1.Cl
inactive: [1] 0.0551 | [2] -0.0466 | [3] -0.329 | [4] 0.0849 | [5] 0.492 | [6] 0.167 | [7] -0.27 | [8] -0.307 | [9] -0.318 | [10] 0.0199
